Assay results from PubChem BioAssay (EPA / NIEHS).
Records with an inconclusive call do not appear. Active and inactive are the calls of the source. How the source made its calls: active means hit-call score of the fitted dose curve at least 0.9, where 1 is the maximum; inconclusive means response in the unintended direction; inactive means score below 0.9.

target: Peroxisome proliferator-activated receptor gamma (Homo sapiens) (UniProt P37231); test: ATG_PPARg_TRANS: Attagene TRANS-FACTORIAL HepG2 Assay for human Peroxisome Proliferator-activated Receptor-gamma (PPARg) (AID 2283007)
Sequence (P37231 whole entry, looked up): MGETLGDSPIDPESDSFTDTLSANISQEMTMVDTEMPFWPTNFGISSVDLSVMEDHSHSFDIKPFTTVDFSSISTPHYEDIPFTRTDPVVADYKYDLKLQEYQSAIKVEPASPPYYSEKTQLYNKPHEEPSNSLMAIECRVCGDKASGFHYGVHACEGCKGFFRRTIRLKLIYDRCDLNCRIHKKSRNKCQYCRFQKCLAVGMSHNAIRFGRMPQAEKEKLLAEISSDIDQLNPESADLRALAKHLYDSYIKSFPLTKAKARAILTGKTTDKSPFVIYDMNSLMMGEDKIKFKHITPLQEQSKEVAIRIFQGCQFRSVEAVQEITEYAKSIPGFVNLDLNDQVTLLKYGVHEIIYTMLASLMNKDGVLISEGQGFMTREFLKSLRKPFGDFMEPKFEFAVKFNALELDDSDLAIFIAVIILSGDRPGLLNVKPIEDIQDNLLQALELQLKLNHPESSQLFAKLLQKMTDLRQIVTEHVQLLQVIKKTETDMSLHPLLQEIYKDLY
Protocol: ATG_TRANS is a cell-based, multiplexed-readout assay that uses HepG2, a human liver cell line, with measurements taken at 24 hours after chemical dosing in a 24-well plate.ATG_PPARg_TRANS is one of 30 assay component(s) measured or calculated from the ATG_TRANS assay. It is designed to make measurements of mRNA induction, a form of inducible reporter, as detected with fluorescence intensity signals by Reverse transcription polymerase chain reaction (RT-PCR) and Capillary electrophoresis technology.Data from the assay component ATG_PPARg_TRANS was analyzed into 1 assay endpoint. This assay endpoint, ATG_PPARg_TRANS, was analyzed in the positive analysis fitting direction relative to DMSO as the negative control and baseline of activity. Using a type of inducible reporter, measures of mRNA for gain-of-signal activity can be used to understand the reporter gene at the transcription factor-level as they relate to the gene PPARG. Furthermore, this assay endpoint can be referred to as a primary readout, because this assay has produced multiple assay endpoints where this one serves a reporter gene function. To generalize the intended target to other relatable targets, this assay endpoint is annotated to the nuclear receptor intended target family, where the subfamily is non-steroidal.
Human liver HepG2 cells are transiently transfected with multiple reporter transcription units (MRTUs) in 6-well plates using FuGene 6 reagent (Roche; 3 ml FuGene/1 mg DNA). The MRTU constructs are regulated by a cis-regulating element (promoter). […] A major difference between the CIS and TRANS system is that in CIS activities of endogenous TFs are measured, whereas the TRANS assay evaluates changes in activities of exogenous, chimeric NR-Gal4 proteins. […] At the end of 24 hour incubation, total RNA was isolated using TriZol reagent (Invitrogen). The isolated RNA is then reverse-transcribed using oligo(dT) primer and Mo-MLV reverse transcriptase (Invitrogen) with DNAse I (Ambion) treatment for 30 min. The one-tenth of the produced cDNA was amplified by PCR using Taq DNA polymerase (Invitrogen) and two reporter sequence-specific primers. The PCR products were fluorescently labeled by primer extension with 6-arboxyfluorescein (6-FAM) 5'-labeled reporter sequence-specific primer (2 min at 95 C, 20 s at 68 C and 10 min at 72 C) and these products were digested with 5U of HpaI (New England Biolabs) for 2h at 37 C. The fragments were purified using Qiaquick PCR columns (Qiagen), analyzed on an ABI 3130xL genetic analyzer (Applied Biosystems) with peak positions identified by using a set of X-rhodamine (ROX)-labeled MapMarker1000 molecular weight standards (BioVentures). The raw capillary electrophoresis data was processed using Attagraph software (Attagene).

Row | SMILES | outcome | AC50
1 | CCCCCCCCCCCCN(CCCCCCCCCCCC)CCCCCCCCCCCC | inactive | 
2 | CCCCCCCCCCCCCCCC(=O)OC[C@H](O)[C@H]1OC(=O)C(O)=C1O | inactive | 
3 | CNCCCC12CCC(c3ccccc31)c1ccccc12 | inactive | 
4 | N#Cc1ccc(CC(=NNC(=O)Nc2ccc(OC(F)(F)F)cc2)c2cccc(C(F)(F)F)c2)cc1 |  | 26.9 µM (active)
5 | COc1ccc(NC(=O)CC(C)=O)cc1 | inactive | 
6 | CCN(CC)c1ccc(C(=C2C=CC(=[N+](CC)CC)C=C2)c2ccc(S(=O)(=O)O)cc2S(=O)(=O)[O-])cc1 | inactive | 
7 | O=C(O)CCCCCCCC(=O)O | inactive | 
8 | S=C(S)NCCNC(=S)S | inactive | 
9 | O=Cc1ccc(F)cc1 | inactive | 
10 | COc1ccnc(CS(=O)c2nc3cc(OC(F)F)ccc3[nH]2)c1OC (stereo not given) | inactive | 
11 | COC(C(=O)O)c1ccccc1 (stereo not given) | inactive | 
12 | N#Cc1nc(Cl)c(Cl)c(Cl)c1Cl |  | 0.206 µM (active)
13 | CC(C)c1cccc(O)c1 | inactive | 
14 | O=S(=O)(O)NC1CCCCC1 | inactive | 
15 | CCCCC(CC)COC(=O)/C=C\C(=O)OCC(CC)CCCC (stereo not given) |  | 4.7 µM (active)
16 | O=P(c1ccccc1)(c1ccccc1)c1ccccc1 | inactive | 
17 | OC1C(O)C(O)C(O)C(O)C1O (stereo not given) | inactive | 
18 | c1ccc(CCCc2ccccn2)cc1 |  | 50.7 µM (active)
19 | CCCCC/C=C/C=C/C=O |  | 9.8 µM (active)
20 | CN1[C@@H]2CC(OC(=O)[C@H](CO)c3ccccc3)C[C@H]1[C@@H]1O[C@@H]12 (stereo not given in full) | inactive | 

Row | SMILES | outcome | AC50
21 | O=C(O)CCCCC1CCSS1 (stereo not given) | inactive | 
22 | CC(C)(COC(=O)c1ccccc1)COC(=O)c1ccccc1 | inactive | 
23 | CCCCCOC(=O)CCC | inactive | 
24 | CCCCCC(CO)CCC (stereo not given) | inactive | 
25 | C=C(C)C(=O)OCCOC(=O)CC(C)=O | inactive | 
26 | Cc1ccc(C(C)C)cc1O | inactive | 
27 | O=C1CCCCCCCCCCCCCCO1 |  | 60.1 µM (active)
28 | CC(C)=CCCC(C)=CCCC(C)=CCO |  | 39.9 µM (active)
29 | O=C(O)Cc1cccc2ccccc12 |  | 69 µM (active)
30 | CC1(C)C(=O)N(Br)C(=O)N1Cl | inactive | 
31 | CCCCCCCCCCCCCOS(=O)(=O)O |  | 12 µM (active)
32 | CCCCCCCCC | inactive | 
33 | Clc1cccc(Cl)n1 | inactive | 
34 | CC1CC(OC(=O)c2ccccc2O)CC(C)(C)C1 (stereo not given) | inactive | 
35 | CCCCCCCCCCCCSC | inactive | 
36 | CCOC(=O)c1ccccc1OC | inactive | 
37 | COc1cc(C)cc(O)c1 | inactive | 
38 | CC1CCC(C(C)CS)CC1S (stereo not given) |  | 41 µM (active)
39 | O=[N+]([O-])c1ccc(C=Cc2ccc([N+](=O)[O-])cc2S(=O)(=O)O)c(S(=O)(=O)O)c1 | inactive | 
40 | OC1OC[C@@H](O)[C@H](O)[C@H]1O (stereo not given in full) | inactive | 
